# Reference: PubChem BioAssay (NCI)
# Compounds without any hit were thinned out: in the full panel of roughly 83,000, 20% have a hit.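 Assay: single dose, 48 h. Readout: percent growth (0 = no net growth; negative = cell death). Active: <10.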 A number with no mark means an inactive call. The source made the active and inactive calls.
# What was measured:
# Experiment in all cases: NCI-60 one-dose screen, 48 h (100 = growth as untreated, 0 = no growth, -100 = all killed)
# Settings in all cases: 10 µM
# NCI-H23 lung = test system: NCI-H23 lung
# NCI-H226 lung = test system: NCI-H226 lung
# NCI-H322M lung = test system: NCI-H322M lung
# HOP-62 NSCLC = test system: HOP-62 NSCLC
# NCI-H460 lung = test system: NCI-H460 lung
# HOP-92 NSCLC = test system: HOP-92 NSCLC
# NCI-H522 lung = test system: NCI-H522 lung
# A549/ATCC NSCLC = test system: A549/ATCC NSCLC
# 786-0 renal = test system: 786-0 renal
# COLO 205 colon = test system: COLO 205 colon
Structure (SMILES),growth (NCI-H23 lung),growth (NCI-H226 lung),growth (NCI-H322M lung),growth (HOP-62 NSCLC),growth (NCI-H460 lung),growth (HOP-92 NSCLC),growth (NCI-H522 lung),growth (A549/ATCC NSCLC),growth (786-0 renal),growth (COLO 205 colon)
CCCCCCCCCCCC(c1ccccc1)N(C)C (stereo not given),102%,97.2%,103%,119%,105%,74.2%,103%,97.5%,104%,101%
C/C=C\COc1cc(C)c(Cl)cc1Cl,111%,87.5%,104%,109%,103%,85.5%,119%,91.8%,108%,107%
CCOC(=O)Nc1ccc2c(c1)C(=O)N(CC)c1ccccc1O2,30.1%,14.5%,50%,24.8%,9.56% (active),33.7%,-39% (active),19.4%,31.1%,-29.8% (active)
CCCCCCCCCCCC(=O)NCCCN(C)C,90.4%,109%,97.1%,111%,99.6%,45.5%,87.4%,91.4%,90.9%,94.4%
CCCCC(=O)N(c1ccc(Nc2c3ccccc3nc3cc([N+](=O)[O-])ccc23)cc1)S(C)(=O)=O,81.8%,71.3%,82.1%,56%,14%,39.2%,50.7%,34%,74.3%,88.1%
NC1CCC(Nc2nc(NCc3ccc(-c4cccs4)nc3)c3ncn(C4CCCC4)c3n2)CC1 (stereo not given),-33.8% (active),-9.23% (active),19%,-2.05% (active),3.28% (active),-13% (active),-52.6% (active),4.31% (active),0.15% (active),-51.4% (active)
COc1ccc(-c2n/c(=C\c3c(O)[nH]c4ccccc34)cc3c2=Nc2ccccc2-3)cc1,33.8%,59.7%,96%,86.2%,9.63% (active),42.1%,63.1%,37.4%,-31.3% (active),35.9%
CCNC1(NC#N)CCCCC1,102%,95.6%,113%,109%,113%,85%,123%,91.4%,100%,111%
CCC(CCNc1cc(OC)cc2cccnc12)CN1C(=O)c2ccccc2C1=O (stereo not given),91.3%,98.9%,112%,102%,138%,93%,87.5%,105%,104%,113%
COc1cc2c3c(cccc3c1)C(=O)N(CCN1CCCC1)C2=O,32.5%,0.818% (active),13.6%,25.7%,-22% (active),-8.44% (active),-11% (active),6.08% (active),36.1%,4.92% (active)
COc1ccc(-c2cn[nH]c2-c2cc(OC)c(OC)c(OC)c2)cc1,27.8%,56.7%,26.4%,45.2%,3.25% (active),-5.63% (active),-17.9% (active),21.2%,-4.65% (active),-68% (active)
COc1nc2c(c(=O)[nH]1)C(c1ccc(Oc3ccnc4cc(Cl)ccc34)c(OC)c1)C=C(c1cc(OC)c(OC)c(OC)c1)N2 (stereo not given),95.3%,96.6%,95.2%,116%,102%,82.1%,93.3%,101%,95%,102%
Cc1ccccc1[P+](Cc1ccccc1)(c1ccccc1)c1ccccc1,9.83% (active),39.5%,42.3%,32.3%,17.5%,-21.8% (active),-15.8% (active),19.7%,43.7%,-56% (active)
CN(C1c2ccccc2Oc2ccccc21)S(=O)(=O)c1cc(Cl)ccc1Cl,69.8%,62.7%,78.4%,48.6%,34.5%,34.8%,3.68% (active),52.4%,64.1%,53%
CCOC(=O)c1c(C)n(-c2ccc(Cl)cc2)c2ccc(OC(=O)/C=C/c3ccccc3)cc12,93.3%,95.1%,94.8%,95%,99.1%,58%,82.3%,67.7%,94.3%,93.1%
CCN1CCOC1C(C)C (stereo not given),102%,109%,103%,99.5%,107%,114%,97.1%,101%,94.2%,110%
COc1cc(/C=C/C(=O)c2cc(-c3ccc(C(F)(F)F)cc3)ccc2O)cc(OC)c1OC,64.3%,84.1%,82.1%,98.7%,56.5%,63.1%,40.8%,81.4%,80.3%,71.6%
COc1cccc(C(=O)NNc2nc(N3CCOCC3)nc(N3CCN(C(c4ccccc4)c4ccccc4)CC3)n2)c1,84.2%,83.6%,82.8%,82.2%,87.8%,70.3%,86.6%,62.4%,86.6%,75.4%
Nc1ccc(C2=CC(c3ccc(Cl)cc3)N3C=CSC3=N2)cc1 (stereo not given),-46.6% (active),-71.4% (active),-57.2% (active),-63.8% (active),-6.81% (active),-22.7% (active),-65.9% (active),-39.3% (active),-90.9% (active),-85.1% (active)
C#CCNCCN1C(=O)c2ccc3c4c(ccc(c24)C1=O)C(=O)N(CCNCC#C)C3=O,23.8%,20.9%,28.7%,48.4%,12.8%,91.2%,26.3%,29.2%,43.1%,-77.3% (active)
O=[N+]([O-])c1ccc(Br)o1,94.4%,93.1%,103%,100%,113%,102%,84.4%,104%,99.2%,105%
Oc1ccc(Cn2cc3c(c2-c2ccccc2)CCc2cnoc2-3)cc1,92.8%,96.4%,116%,99.2%,105%,79.2%,84.5%,84.1%,92.9%,98%
O=NN(CCCl)C(=O)NCc1ccc(-c2ccc(CNC(=O)N(CCCl)N=O)cc2)cc1,103%,96.7%,86.2%,91.5%,97.8%,96.5%,81.7%,87.1%,94.8%,104%
Nc1ccn([C@@H]2O[C@H](COP(=O)(O)O[C@@H]3C[C@H](n4cc(F)c(=O)[nH]c4=O)O[C@@H]3COP(=O)(O)O[C@@H]3C[C@H](n4cc(F)c(=O)[nH]c4=O)O[C@@H]3COP(=O)(O)O[C@@H]3C[C@H](n4cc(F)c(=O)[nH]c4=O)O[C@@H]3COP(=O)(O)O[C@@H]3C[C@H](n4cc(F)c(=O)[nH]c4=O)O[C@@H]3COP(=O)(O)O[C@@H]3C[C@H](n4cc(F)c(=O)[nH]c4=O)O[C@@H]3COP(=O)(O)O[C@@H]3C[C@H](n4cc(F)c(=O)[nH]c4=O)O[C@@H]3COP(=O)(O)O[C@@H]3C[C@H](n4cc(F)c(=O)[nH]c4=O)O[C@@H]3COP(=O)(O)O[C@@H]3C[C@H](n4cc(F)c(=O)[nH]c4=O)O[C@@H]3COP(=O)(O)O[C@@H]3C[C@H](n4cc(F)c(=O)[nH]c4=O)O[C@@H]3COP(=O)(O)O[C@@H]3C[C@H](n4cc(F)c(=O)[nH]c4=O)O[C@@H]3COP(=O)(O)OCCOCCOCCOCCOCCOCCO)[C@H](O)C2O)c(=O)n1 (stereo not given in full),33.2%,72.7%,83.5%,30%,6.31% (active),71%,45%,11.7%,28.2%,36.9%
CCc1cc2n(n1)-c1ncc(C(=O)OC)cc1Oc1ccccc1-2,104%,99.8%,108%,95.4%,104%,86.2%,94.2%,91.4%,100%,116%
CC1(C)CCc2cc(-c3ccn(S(=O)(=O)c4ccc(Cl)cc4)n3)ccc2O1,65.5%,74.4%,94.2%,92.9%,73.8%,8% (active),66.2%,67.4%,71.4%,117%
